In assay [1] the target is Tumor necrosis factor receptor superfamily member 10B (Homo sapiens) (UniProt O14763). Kind of assay: viability loss of caspase-8 NB7 cells with TRAIL – with/without TRAIL, luminescence panel, confirmation (AID 651596). The following applies: NB7 neuroblastoma + caspase-8, TRAIL sensitization, NB7 Caspase-8, with TRAIL, mean of runs, at 10 µM, stronger effect = higher value.
Assay in assay [2]: as above
The following applies: NB7 neuroblastoma + caspase-8, without TRAIL, NB7 Caspase-8, without TRAIL, mean of runs, at 10 µM.

Chain of Tumor necrosis factor receptor superfamily member 10B (Homo sapiens) (O14763 whole entry, looked up): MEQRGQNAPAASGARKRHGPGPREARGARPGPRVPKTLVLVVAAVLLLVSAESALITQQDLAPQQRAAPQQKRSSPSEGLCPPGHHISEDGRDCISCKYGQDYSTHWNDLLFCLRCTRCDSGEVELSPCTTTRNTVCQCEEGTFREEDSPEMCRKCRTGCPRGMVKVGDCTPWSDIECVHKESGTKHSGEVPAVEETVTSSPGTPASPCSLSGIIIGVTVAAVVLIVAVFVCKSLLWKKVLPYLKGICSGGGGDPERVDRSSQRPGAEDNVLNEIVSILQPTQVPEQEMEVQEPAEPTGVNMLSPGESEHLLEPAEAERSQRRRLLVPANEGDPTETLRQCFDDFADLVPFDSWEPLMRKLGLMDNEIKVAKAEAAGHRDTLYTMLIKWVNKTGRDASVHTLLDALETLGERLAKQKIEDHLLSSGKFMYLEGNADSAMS

`CC(C)CC(/C(O)=C(\C#N)c1nc2ccccc2[nH]1)N1C(=O)c2ccccc2C1=O` (configuration not stated): the figures for the activity in assay [1] and in assay [2] were 66.3% and 61.7%, respectively.

For `Cc1cc(C)cc(C(=O)Nc2nc3ccccc3[nH]2)c1`, the activity in assay [1] was 78.7%; in assay [2] it was 72.5%.

`O=C(Cn1ncc(Cl)c(Cl)c1=O)Nc1ccc2c(c1)OCO2`: the activity in assay [1] and in assay [2] was 99.5% each time.

As for `CCCCC(=O)Nc1cc(C)c2c(=O)oc3ccccc3c2n1`, the activity in assay [1] was found to be 62.4%; in assay [2], 56.6%.

On to `C=CCOn1c(C)c(C(C)=O)c2c3no[n+]([O-])c3ccc21`, for which the activity in assay [1] was 53.5%; in assay [2] it was 64.2%.

With `Cc1nn(-c2ccccc2)c(C)c1/C=N/NC(=O)c1cc(C23CC4CC(CC(C4)C2)C3)[nH]n1`, the activity in assay [1] stood at 74.1%; in assay [2] it was 60%.

Regarding `S=c1nc[nH]c2c1ncn2C1CCCO1` (configuration not stated), the activity in assay [1] was 17.8%; in assay [2], 47.4%.

As to `N#C/C(=C\c1cc(Cl)cc(Cl)c1O)C(=O)NC1CCCCC1`, the activity turned out to be 26.5% in assay [1] and 47.6% in assay [2].

As to `O=C(Nc1ccccc1NC(=O)c1c(F)c(F)c(F)c(F)c1F)c1c(F)c(F)c(F)c(F)c1F`, the activity in assay [1] came out at 90.2%; in assay [2] it was 96.2%.

As for `Nc1nc(N)c2cc(CNc3ccc(Cl)c(Cl)c3)ccc2n1`, the activity in assay [1] was 85.2%; in assay [2], 73.4%.

As for `O=C(Nc1cccc(Cl)c1)c1nc[nH]c1C(=O)NCCCNC(=O)c1[nH]cnc1C(=O)Nc1cccc(Cl)c1`, the results for the activity in assay [1] and in assay [2] were 45.5% and 77.4%, respectively.

Consider `C/C(=N\NC(=O)c1nn(C)c(C)c1Br)c1cccc(NC(=O)c2ccc(F)cc2)c1`, for which the activity in assay [1] was found to be 46%; in assay [2], 50.5%.

Regarding `CN(C)S(=O)(=O)c1ccc(C(=O)Nc2nnc(SCC(=O)N3CCOCC3)s2)cc1`, the activity in assay [1] turned out to be 62.7%; in assay [2], 66%.

On to `CCCCOc1ccc(-c2nc(=S)[nH][nH]2)cc1`, for which the activity was 67.1% in assay [1] and 66.6% in assay [2].

Regarding `CCCn1c(C)cc(C(=O)COC(=O)c2cc(=O)[nH]c3ccccc23)c1C`, the values for the activity in assay [1] and in assay [2] were 61.2% and 59.1%, respectively.

Take `Cc1cccc(-c2cc3nc(-c4ccccc4)cc(=O)n3[nH]2)c1`: the activity is 50% in assay [1] and 55.2% in assay [2].

`CC(=O)Oc1ccc(/C=N\NC(=O)c2cc3c(ccc4ccccc43)o2)cc1`: the activity in assay [1] came out at 64.6%; in assay [2], 67.7%.

As for `COc1cccc(/C=C2\Oc3ccc(O)cc3C2=O)c1O`, the activity in assay [1] stood at 66.8%; in assay [2], 56.4%.

For the compound `CCOc1ccc(C(C)=O)cc1COC(=O)c1cnc(Cl)c(Cl)c1`, the activity stood at 97.6% in assay [1] and 79.1% in assay [2].

`Cc1cccc(-n2ncc3c(N4CCOCC4)ncnc32)c1`: the activity was 85.7% in assay [1] and 88.5% in assay [2].

In the case of `COc1ccc(C(=O)N/N=C(/C)c2cccc(NC(=O)c3ccccc3F)c2)cc1`, the activity turned out to be 53.5% in assay [1] and 62.1% in assay [2].

`COc1ccc(/C=N\n2nnc3ccccc32)cc1`: the activity came out at 53.3% in assay [1] and 42.7% in assay [2].

With `C[C@H](CO)N1C[C@H](C)[C@@H](CN(C)C(=O)NC2CCCCC2)Oc2c(NS(=O)(=O)c3ccccc3)cccc2C1=O`, the values for the activity in assay [1] and in assay [2] were -8.07% and 1.05%, respectively.

For `Cc1ccc(C(=O)Nc2ccc3nccnc3c2)cc1`, the values for the activity in assay [1] and in assay [2] were 77.5% and 74.8%, respectively.

Consider `CCN1CCN(Cc2ccc(NC(=O)c3ccc(C)c(NC(=O)c4c[nH]c5cc(C(F)(F)F)ccc5c4=O)c3)cc2C(F)(F)F)CC1`, for which the activity in assay [1] and in assay [2] was 98.8% throughout.

`COc1nn(-c2ccccc2)c(=O)c(Cl)c1Cl`: the activity in assay [1] turned out to be 92.3%; in assay [2], 96.3%.
